# Compounds with a hit are over-represented: about 3.9% of the library has one in this group of screens.
# PLCg1 inh: PLC-gamma1 enzyme inhibitors, primary screen, biochemical, fluorescence, purified enzyme; 1-phosphatidylinositol 4,5-bisphosphate phosphodiesterase gamma-1 (Homo sapiens), P19174; fluorogenic substrate; inhibition, % at 12.2 µM; 0.84% of 370,000 active; in the data active = inhibition above about 9.5%
# Yeast superoxide: reduction of superoxide in aged yeast, primary screen, HTS | 0.18% of 330,000 active | superoxide response (% of plate mean), % at 10 µM | S. cerevisiae aged cells, superoxide DHE fluorescence; stronger effect = lower value;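 active = superoxide response under a set limit, about three screen SD below normal, cut at about 65% in these data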;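 also: yeast aged for seven days with compound at 30 °C before DHE staining; 100% = average MFI of all compound-treated wells on the plate with controls excluded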
# AHR act: AHR activators, primary screen, cell-based, luminescence, luciferase reporter, human. AID 2796, 2010. activation, % at 5 µM. Aryl hydrocarbon receptor (Homo sapiens), P35869. AHR-responsive luciferase reporter cells. 2.5% of 320,000 active; in the data active = activation above about 47%;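 also: 0% = vehicle wells and 100% = reference agonist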
# HIF activator: HIF pathway transcriptional activators, primary screen, cell-based, U2OS HRE-luciferase, luminescence; U2OS HRE-luciferase reporter; normalized: DMSO 0%, desferrioxamine 100%; activation, % at 7.5 µM (by protocol); 0.32% of 300,000 active;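 active = mean activation of at least 10% of the iron chelator positive control signal, with at least half of replicates also reaching 10%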
# PLC-beta3 inh: human PLC-beta3 inhibitors, primary screen, biochemical, fluorescence. 1-phosphatidylinositol 4,5-bisphosphate phosphodiesterase beta-3 (Homo sapiens), Q01970. Purified PLC-beta3, fluorogenic substrate. inhibition, % at 12.2 µM. 0.18% of 370,000 active. AID 720704, 2013; in the data active = inhibition above about 11%;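 also: 0% = median of compound wells on plate and 100% = full blocker control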
# HGIII-sPLA2 inh: human group III sPLA2 inhibitors, primary screen, biochemical, QFRET, BODIPY PC-A2 liposome substrate | inhibition, % at 12.2 µM | 0.56% of 370,000 active | QFRET BODIPY PC-A2 liposome hydrolysis, fluorescence | AID 743126, 2013;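 active = inhibition above mean plus 3 SD of compounds lying within the high and low control bounds, cut at about 19% in these data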;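 also: 0% = median of test compound wells and 100% = no enzyme DMSO wells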
# * = called active by the depositor; nt = no result shown.
SMILES,PLCg1 inh,Yeast superoxide,AHR act,HIF activator,PLC-beta3 inh,HGIII-sPLA2 inh
CCC1=[N+](CC(=O)c2ccc(Br)cc2)CCn2c(C)ccc21,-63.1,105.4,73.1*,2.6,-101.3,-15.2
COc1ccc2nc(NC(=O)CSc3nccc(C)n3)sc2c1,-2.2,102.8,-0.1,39.3*,0.2,-4.6
CC(C)Cc1nc(SCC(=O)N2CCCC2)c2c(=O)n(C)c(=O)n(C)c2n1,2.7,95.9,-2.4,0.1,-4.7,-1.8
CCOc1ccccc1OCC(=O)OCc1csc(CC(=O)Nc2ccccc2C)n1,1.1,98.4,5.3,-4.0,-6.0,-46.4
CCCCC(=O)N(Cc1ccccc1)c1ccccc1C(=O)Nc1cc(OC)ccc1OC,-9.2,nt,nt,nt,-25.2,7.5
CNS(=O)(=O)c1ccc(C(=O)NCC(=O)NC(C)c2cccs2)cc1 (stereo not given),1.1,115.7,0.1,nt,-8.3,4.4
O=C(Nc1cccc(Cl)c1)c1ccncc1,-1.9,105.5,17.3,0.6,-2.5,2.2
Cn1cc(CCOCc2ccccn2)c2ccccc21,-0.3,nt,nt,nt,-4.7,-7.4
Cc1ccc2cc3c(NC(=O)C(C)C)nn(C)c3nc2c1,-329.0,107.5,66.1*,0.0,-340.8,16.4
O=C(Cc1ccccc1[N+](=O)[O-])OCN1C(=O)c2ccccc2C1=O,0.0,96.8,-1.5,-0.5,-5.2,8.7
O=C(CSc1nc2ccccc2o1)NN=C/C=C/c1ccccc1,-1.0,nt,nt,nt,-4.1,-2.0
CC1=NN(c2ccccc2)C(=O)/C1=C/c1ccc[nH]1,2.8,104.4,85.2*,3.0,5.4,7.4
O=C(Nc1nccs1)c1cc(-c2ccccn2)nc2c(Cl)cccc12,3.6,89.3,75.8*,-3.7,-10.2,-1.0
COc1ccc(N2C(=O)c3ccccc3C2O)cc1 (stereo not given),-6.1,94.3,0.4,0.0,-4.8,8.1
CCCn1c(C(O)c2cccc(OC)c2)nc2ccccc21 (stereo not given),4.5,nt,nt,-0.9,-4.4,3.0
O=C1Nc2ccccc2S/C1=C\C(=O)N1CCCC1,nt,107.0,63.5*,1.4,nt,nt
CC1=NN(c2ccccc2)C(=O)C1N=Nc1ccccc1 (stereo not given),1.0,130.2,29.2,2.5,0.8,4.2
COc1ccc(N=NC2C(=O)N(c3ccccc3)N=C2C)cc1 (stereo not given),-1.9,92.5,51.4*,-8.0,-1.6,-6.0
COc1ccc(/C=C/CN2CCC(C(=O)NC(c3ccc(F)cc3)c3ccc4ccccc4n3)CC2)cc1 (stereo not given),6.0,nt,nt,nt,7.6,-25.1
Cc1ccc(-c2nc(Nc3ccc(N4CCOCC4)cc3)c3ccccc3n2)cc1,-16.5,79.5,70.5*,2.0,-27.9,-4.8
CC1(c2ccc3ccccc3c2)NC(=O)N(CC(=O)Nc2cccc(S(=O)(=O)N3CCOCC3)c2)C1=O (stereo not given),3.2,103.8,49.4*,-0.3,-1.7,-43.6
O=C(/C=C/c1ccc(Br)o1)Nc1nnc(C2CC2)s1,nt,103.3,66.0*,0.8,nt,nt
Fc1cccc(/C=N/NC(=S)Nc2ccccc2Cl)c1,3.5,115.4,76.1*,3.9,7.6,3.0
O=C(c1ccc(F)cc1)c1cccc(C(=O)c2ccc(F)cc2)n1,3.3,nt,nt,nt,10.6*,0.8
C[C@H](NC(=O)[C@@H]1Cc2ccccc2CN1)C(=O)NC1CCCC1,6.7,99.6,1.3,0.0,-2.3,11.6
SMILES,PLCg1 inh,Yeast superoxide,AHR act,HIF activator,PLC-beta3 inh,HGIII-sPLA2 inh
C=CCn1c(SCc2nc3ccccc3c(=O)[nH]2)nc2ccccc2c1=O,-3.2,100.0,59.7*,-0.1,-3.6,-5.7
O=C1C=C(/C=C/c2ccccc2)C[C@@H](c2ccc(F)cc2)C1,-6.7,98.2,5.0,nt,-12.0,-1.8
S=C(Nc1cc(Cl)cc(Cl)c1)NC(c1ccccc1)c1ccccc1,4.7,nt,nt,nt,1.1,-8.0
CCCCC(=O)NC(c1ccc(Cl)cc1)c1ccc2cccnc2c1O (stereo not given),-13.5,108.0,3.0,86.3*,-24.6,15.5
CC(C)c1ccc([C@@H]2O[C@H](CCc3ccccc3)CC3=C2C(=O)OC(C)(C)O3)cc1,1.0,nt,nt,nt,1.8,-4.7
CC(C)Oc1cccc(-c2csc(N3CCC(C(N)=O)CC3)n2)c1,-0.3,nt,nt,nt,-3.8,5.7
O=C(NCCc1c[nH]c2ccccc12)c1cc(Cl)c2c(c1)OCO2,-2.4,91.7,47.8*,3.0,-10.4,-54.7
COC(=O)C1CN(Cc2ccccc2)CCS(=O)(=O)N1Cc1cn(Cc2ccc(F)cc2)nn1 (stereo not given),0.3,nt,nt,nt,-0.5,-2.6
CC1(C)CC(=O)C=C(c2ccc3c(c2)OCO3)C1,-77.2,95.0,59.4*,-0.1,-136.1,7.6
O=C(Nc1ccnc(-c2cccnc2)n1)c1cccc(Cl)c1Cl,1.4,120.8,4.6,-0.4,4.8,2.4
CC(C)(CN1CCNCC1)NS(=O)(=O)c1ccc(Cl)cc1,15.6*,97.0,-0.5,nt,-0.8,-29.2
CC[C@H](C)C(N)c1cn([C@@H](CC(N)=O)C(=O)N2CCNCC2)nn1 (stereo not given in full),3.2,102.8,-3.8,nt,0.3,0.4
CCOC(=O)c1csc(-c2ccc(OC)c(OC)c2)n1,-1.9,100.9,2.6,-0.1,-0.9,9.6
CCOC(=O)c1c(C)[nH]c(C)c1S(=O)(=O)N(C)CC(=O)Nc1ccc(C)cn1,-1.2,88.5,5.6,-0.5,-9.6,4.7
O=C(CSc1c[nH]c2ccccc12)NCc1ccc2c(c1)OCO2,1.4,93.5,11.8,44.3*,0.7,-9.0
CC1=NN(c2ccccc2)C(=O)C1=Cc1ccccc1,10.3*,nt,nt,nt,4.7,3.2
C(=N\Nc1nc(-c2ccccc2)cs1)/c1cccs1,0.2,94.8,60.3*,-2.3,-0.7,1.4
CC(NC(=O)COC(=O)C12CC3CC(CC(O)(C3)C1)C2)c1ccccc1 (stereo not given),12.6*,97.1,1.7,nt,12.7*,1.7
NC(=O)[C@H]1CC2(CC(c3cccc(NC(=O)CC(c4ccccc4)c4ccccc4)c3)=NO2)CN1C(=O)C(c1ccccc1)c1ccccc1 (stereo not given in full),12.9*,87.2,-3.6,-4.5,4.7,-23.0
O=C(NCc1cccnc1)c1cc(C2CCCCN2C(=O)OCCF)on1 (stereo not given),6.0,nt,nt,nt,5.9,9.6
CC(=O)Nc1c([N+](=O)[O-])cc(C)c(Cl)c1[N+](=O)[O-],1.1,110.2,5.2,12.8*,3.9,-0.3
Cc1ccc(/C=N\NC(=O)c2cncc(Br)c2)o1,0.4,101.9,63.6*,0.0,-1.8,3.9
CCOC(=O)C1=C(N)Oc2ccc3ccccc3c2C1c1cccc(O)c1 (stereo not given),-1.4,100.0,50.1*,1.4,-10.1,-41.7
